Measurements from PubChem BioAssay (Tox21).
Inconclusive results are not listed. Values without a mark were called inactive. The source made the active and inactive calls. The call rests on the fitted dose curve.

assay: p53 small molecule agonists, cell-based qHTS assay with human liver microsomes: qHTS cell viability counter screen (AID 1963579); conditions: p53RE-bla HCT-116 viability, ATP luminescence, 16 h, HLM; series mostly up to 66 µM; activity change, negative = cytotoxicity: at the top concentration; further: nearly all actives have a fitted effect of over 45% in size
Text: National Center for Advancing Translational Sciences [NCATS]
Division of Preclinical Innovation [DPI]
U.S. Environmental Protection Agency [EPA]
National Institutes of Environmental Health Sciences [NIEHS]
National Toxicology Program [NTP]
U.S. Food and Drug Administration [FDA]
p53, a tumor suppressor protein, is activated following cellular insult, including DNA damage and other cellular stresses. The activation of p53 regulates cell fate by inducing DNA repair, cell cycle arrest, apoptosis, or cellular senescence. The activation of p53, therefore, is a good indicator of DNA damage and other cellular stresses. […] The activation of the reporter gene under culture conditions can be detected by fluorescence intensity. This cell line was used to screen the Tox21 10K compound library in the condition of presence of human liver microsomes and to identify agonists that activate the p53 signaling pathway after in vitro metabolic activation (Ooka et al., Archive of Toxicology 96:1975-1987, 2022).
Tox21 Assay Protocol Summary:
The p53RE-bla cells were dispensed at 4,000cells/3ul/well in 1536-well black-clear bottom plates. After the assay plates were incubated at 37 C, 5% CO2 incubator for 5 hours, 23 nL of compounds dissolved in DMSO, positive controls or DMSO only was transferred to the assay plate. Following compound addition, 3 uL of human liver microsomes (XenoTech, Kansas City, KS) at final concentration of 0.5 mg/mL and 1uL of B-Nicotinamide adenine dinucleotide 2'-phosphate (NADPH) at final concentration of 0.5 mg/mL were transferred to the assay plate. The plates were incubated at 37 C for 16 hours. 1 uL of LiveBLAzer detection mixture was added to each well and the plates were incubated at room temperature in the dark for 2 h. Fluorescence intensity at 460 and 530 nm emission and 405 nm excitation were measured by an Envision plate reader. For cell viability readout that measures cytotoxicity, 4 ul/well of CellTiter-Glo reagent was added into the assay plates using a Flying Reagent Dispenser. After 30 min incubation at room temperature, the luminescence intensity in the plates was measured using a ViewLux plate reader.
On the % scale 0 is the no-effect control and ±100 the full control effect; potency means the concentration at half of the fitted maximal effect.

SMILES	activity change, negative = cytotoxicity	Potency
COc1ccccc1OC(=O)Oc1ccccc1OC	4.31% [at 30.3 µM]	
CC1(C)S[C@@H]2[C@H](NC(=O)C(c3ccccc3)S(=O)(=O)O)C(=O)N2[C@H]1C(=O)O (stereo not given in full)	1.74% [at 30.3 µM]	
Cc1ncc([N+](=O)[O-])n1CC(C)O (stereo not given)	12% [at 30.3 µM]	
CCC(C)C(=O)OC (stereo not given)	3.94%	
COc1cc(C)ccc1O	-0.268%	
CC(=O)Nc1ccc(C)cc1C	-6.26%	
C[C@]12C=CC(=O)C=C1[C@@H](F)C[C@@H]1[C@@H]2[C@@H](O)C[C@@]2(C)[C@H]1CC[C@]2(O)C(=O)CO	6.98% [at 30.3 µM]	
O=C1c2ccccc2C(=O)C1c1ccc(Br)cc1	-4.94% [at 30.3 µM]	
Cc1nc2ccccn2c(=O)c1CCN1CCC(C(=O)c2ccc(F)cc2)CC1	0.719% [at 30.3 µM]	
CC[N+](CC)(CC)Cc1ccccc1	-7.86%	
CC(C(=O)O)c1ccc2c(c1)CC(=O)c1ccccc1S2 (stereo not given)	-11.1% [at 30.3 µM]	
CN1CCN(Cc2cc(-c3ccc4[nH]c(=O)oc4c3)co2)[C@@H](c2ccc(F)cc2)C1	-15.1%	
CC(C)NCC(O)c1ccc(NS(C)(=O)=O)cc1 (stereo not given)	0.63%	
O=C(Nc1cccc2c(=O)cc(-c3nn[nH]n3)oc12)c1ccc(OCCCCc2ccccc2)cc1	0.441% [at 30.3 µM]	
CC(=O)OC(C)=O	0.472%	
CCN(CC)C(C)=O	0.344%	
O=C(O)c1cc(O)c2ccccc2c1O		8.14 µM (active)
O=S(=O)(O)c1ccc(N=Nc2c(O)ccc3ccccc23)cc1	-15.6%	
O=C(Nc1ccccc1)Nc1ccccc1	1.1%	
CCCCCCCCCCCCCCCCOP(=O)([O-])OCC[N+](C)(C)C	-6.63% [at 30.3 µM]	

SMILES	activity change, negative = cytotoxicity	Potency
Cc1ccsc1/C=C/C1=NCCCN1C	22.3% [at 30.3 µM]	
O=[N+]([O-])c1ccc(CO)cc1	-3%	
O=C1Nc2cc(Cl)ccc2Oc2ccccc21	12% [at 30.3 µM]	
Cc1cn([C@@H]2O[C@H](CO)[C@@H](O)[C@@H]2F)c(=O)[nH]c1=O	7.6% [at 30.3 µM]	
FC(F)(F)c1ccc(Cl)cc1Cl	6.64%	
CO[C@H]1O[C@H](CO)[C@@H](O)[C@H](O)[C@H]1O	18.6%	
CC(O)c1ccccc1 (stereo not given)	4.13%	
O=Cc1ccc(F)c(Br)c1	-1.95%	
O=P(O)(O)C(O)(Cc1cccnc1)P(=O)(O)O	-10.7% [at 30.3 µM]	
CCCCC/C=C/CC1CC(=O)OC1=O (stereo not given)	-6.71%	
Nc1ccccc1S(=O)(=O)c1ccccc1	-12.2%	
C[Si](NC1CCCCC1)(NC1CCCCC1)NC1CCCCC1	2.13%	
C1=C\CC/C=C\CC/1	5.08%	
Cc1cscn1	11%	
CC(C)(O)CCc1ccccc1	-0.483%	
Cc1ccc2nc(N)[nH]c(=O)c2c1Sc1ccncc1	-9.15% [at 30.3 µM]	
O=C1c2ccccc2S(=O)(=O)N1CCCCN1CCN(c2ncccn2)CC1	-12.7% [at 30.3 µM]	
CCOC(=O)OCC/C(SC(=O)OCC)=C(\C)N(C=O)Cc1cnc(C)nc1N	0.0035% [at 30.3 µM]	
COc1cc2c(cc1N)oc1ccccc12		33.1 µM (active)
Oc1cc2ccccc2cc1O	-2.43%	
